# Test results as given in the supplement of paper PMC12636033.
# ± gives the standard deviation of the averaged measurements. The full ranking holds about 33,000 sequences; the median of “E-score (rank enrichment, -0.5 to 0.5)” is about -0.0028, and the highest 2% start at about 0.23. Only a selection was taken, and the highest values are over-represented in it overall.
# System: 2Sb-muMax20 (muMax20 with two 1,3-bis(methyl)benzene Cys staples, A13C/A17C and Q88C/A92C, C-terminal Lys)
# Assay: PBM 8-mer E-score (E-score (rank enrichment, -0.5 to 0.5)); higher = stronger preferential binding
# Experimental: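 Protein binding microarray (universal PBM chip covering all 10-mers in fixed probe flanks) with chemically synthesized human Max(13-93) bHLH-LZ analogs (not full-length Max) bearing noncanonical residues (hArg, Tha, Aib, Nle at 65) and aromatic Cys staples. Read-out per 8-mer (and its reverse complement): E-score (rank-based enrichment, -0.5 to 0.5) and Z-score of median probe intensity.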
row,Sequence,PBM 8-mer E-score
1,AATTCCAG,0.0496 ± 0.043
2,GTTCGTAA,-0.00989 ± 0.0088
3,CAGTTAAC,0.0298 ± 0.036
4,CATGTTCA,0.151 ± 0.025
5,ACCTGTCC,0.0598 ± 0.062
6,CAAAGGAA,0.047 ± 0.054
7,ATATTAAT,0.302 ± 0.02
8,CATCATGA,0.0474 ± 0.048
9,ACGTGTTA,0.269 ± 0.0048
10,CCAATTAA,0.159 ± 0.045
11,GTACGCAA,-0.0811 ± 0.049
12,AACAGATA,-0.0213 ± 0.017
13,ACACGTGC,0.409 ± 0.0079
14,AATCCTGT,0.0436 ± 0.00074
15,TTAAAGAA,0.125 ± 0.032
16,ATGAAAAC,0.0577 ± 0.019
17,CAACCCCG,-0.0958 ± 0.017
18,CCGTATCG,-0.0355 ± 0.019
19,GGAATGCA,0.038 ± 0.021
20,ATATACTA,0.2955 ± 0.0011
21,AAGTGGGC,0.0223 ± 0.023
22,GAAATGGC,0.0246 ± 0.0079
23,AGGGTGGA,-0.0307 ± 0.022
24,CTTGTACA,0.0642 ± 0.09
25,CAACCCAA,-0.0401 ± 0.029

row,Sequence,PBM 8-mer E-score
1,CATATTAC,0.146 ± 0.071
2,CAAACAAA,0.0981 ± 0.0047
3,ACGCATAT,0.246 ± 0.0099
4,ATTCATAC,0.276 ± 0.044
5,ACAATACT,0.098 ± 0.011
6,ATATGGGA,0.13 ± 0.017
7,GAGGGGCA,0.0724 ± 0.043
8,AGTCATTA,0.0586 ± 0.056
9,ATCTCGAC,-0.0985 ± 0.011
10,CTGTAGAA,0.0722 ± 0.0078
11,GGCTAGCA,0.0623 ± 0.01
12,CTAACCGC,-0.0848 ± 0.018
13,CGCTGTAA,-0.00707 ± 0.013
14,CTGTTAAC,0.105 ± 0.041
15,AGACTAGG,-0.0528 ± 0.031
16,AACCATTG,-0.163 ± 0.044
17,CACAAGTC,-0.0773 ± 0.025
18,ACGCGCCC,0.00592 ± 0.048
19,ATACTAAC,0.191 ± 0.016
20,ACTAATTA,0.226 ± 0.024
21,ACCTTTCC,0.0327 ± 0.034
22,ACGTGAAA,0.238 ± 0.035
23,GCGTGATA,0.113 ± 0.028
24,AACGTGCC,0.0151 ± 0.03
25,AAAGTACT,0.136 ± 0.092

row,Sequence,PBM 8-mer E-score
1,CAACACGC,0.161 ± 0.065
2,ACCACGTC,-0.01627 ± 2.1e-05
3,CAAGAGTC,-0.073 ± 0.074
4,CATATGGG,0.252 ± 0.056
5,TACACATA,0.268 ± 0.019
6,CCCCATAA,0.3007 ± 0.003
7,ACTGTTAG,-0.0514 ± 0.065
8,TATGCAAA,0.0419 ± 0.0014
9,ATTTACGA,0.13 ± 0.011
10,CATAGACA,0.0657 ± 0.028
11,CGGCGCCG,-0.0151 ± 0.033
12,CATATATC,0.13 ± 0.055
13,TCTCGCCA,0.0619 ± 0.024
14,ATTCGTCG,-0.057 ± 0.028
15,CCTCTGGC,-0.104 ± 0.017
16,CATACAAC,0.254 ± 0.0055
17,CCCACCCC,0.307 ± 0.058
18,ATAAGAAT,0.104 ± 0.022
19,GACCCCTC,0.0964 ± 0.036
20,AACATTAC,0.17 ± 0.015
21,GTATAATA,0.226 ± 0.012
22,AAACATAA,0.28 ± 0.013
23,TGACACAA,0.239 ± 0.0028
24,AGACGTAC,-0.0467 ± 0.078
25,GGGGTCAA,0.109 ± 0.11

row,Sequence,PBM 8-mer E-score
1,GTCCCCTA,0.093 ± 0.011
2,TCCCGCCA,-0.0896 ± 0.035
3,CGTATACA,0.0906 ± 0.018
4,CGTAACAG,0.177 ± 0.013
5,ATCTAGTA,-0.0228 ± 0.022
6,CCCGAAAA,0.0645 ± 0.051
7,ACGGGAAT,-0.08 ± 0.016
8,ATAAATAC,0.288 ± 0.028
9,AGTAAGTG,0.2306 ± 0.0021
10,AAAGCCAG,-0.092 ± 0.033
11,ATATAATA,0.274 ± 0.044
12,AAATATAA,0.21 ± 0.022
13,ATGATTAA,-0.061 ± 0.032
14,CTTAAATA,0.056 ± 0.014
15,CTACGTGA,0.0198 ± 0.047
16,GGTGGGCA,0.262 ± 0.0056
17,AGTATATA,0.334 ± 0.041
18,CTCAATTA,0.0698 ± 0.043
19,TCCTGGAA,-0.283 ± 0.06
20,CCGTATGA,-0.0951 ± 0.073
21,GGGCAGAC,-0.0224 ± 0.074
22,ATATGGCG,0.123 ± 0.007
23,CTATTAAA,0.125 ± 0.055
24,TGAAACAA,0.261 ± 0.053
25,CGAGAGCA,-0.0422 ± 0.048

row,Sequence,PBM 8-mer E-score
1,AGATTGCA,-0.04038 ± 0.00028
2,ATTTTACC,0.147 ± 0.025
3,GGATGGCC,-0.241 ± 0.023
4,ACCTCCCA,-0.0967 ± 0.065
5,ATTGTTTC,0.248 ± 0.046
6,ATCAGCCC,0.231 ± 0.03
7,CGTGGCAG,-0.0638 ± 0.045
8,CTATATAA,0.0927 ± 0.03
9,ACCCATAC,0.119 ± 0.051
10,GCCCAGGA,-0.14 ± 0.058
11,AGGTAAAC,-0.0251 ± 0.11
12,CGAGTCAG,-0.177 ± 0.05
13,CAACACCG,-0.202 ± 0.036
14,AAAGCATG,0.181 ± 0.039
15,ATGGGGTG,0.238 ± 0.0055
16,CACTAGGC,-0.0625 ± 0.012
17,ACATATAC,0.137 ± 0.0056
18,ACACCGGG,-0.119 ± 0.096
19,ACGTGGAG,0.279 ± 0.0086
20,AGTAATAC,-0.0436 ± 0.038
21,ATTGGCAA,0.105 ± 0.047
22,CATTCATC,0.0987 ± 0.029
23,TAGTTGAA,0.23 ± 0.012
24,GAGCAACC,-0.0186 ± 0.037
25,ATCGTTAG,-0.0184 ± 0.067

row,Sequence,PBM 8-mer E-score
1,ATAGGCAA,0.248 ± 0.061
2,CAGGTAGG,0.0772 ± 0.037
3,ATTAAATA,0.208 ± 0.023
4,GAAATCAC,0.0559 ± 0.039
5,AGCGCTCA,-0.0925 ± 0.0074
6,GATACGCA,0.115 ± 0.031
7,AAACCCTG,0.029 ± 0.12
8,AAGATCTA,-0.0269 ± 0.015
9,ATTACAGG,0.286 ± 0.0044
10,ACCTGCGC,-0.114 ± 0.011
11,TACCCCCA,-0.0172 ± 0.023
12,GGAGTAGA,0.139 ± 0.0065
13,ATCACCCG,-0.202 ± 0.044
14,AATGTACG,0.115 ± 0.053
15,TCCCTGCA,0.0481 ± 0.0088
16,AATGCAAA,0.247 ± 0.034
17,AAGACCGT,-0.244 ± 0.028
18,GAACTATC,0.0395 ± 0.014
19,CGTCTGAG,-0.115 ± 0.054
20,CATTTCCG,-0.0659 ± 0.0054
21,ATAGTAAA,0.233 ± 0.068
22,ACAACCAG,0.144 ± 0.037
23,CCGCTGGC,-0.26 ± 0.0032
24,CTCCAATA,0.0951 ± 0.05
25,ACGTGGCA,0.114 ± 0.049

row,Sequence,PBM 8-mer E-score
1,CTCCTTAA,-0.0933 ± 0.1
2,ATTTTAAA,0.126 ± 0.03
3,CAGGAGAA,0.107 ± 0.037
4,ATCAATCG,0.16 ± 0.067
5,CCGTGCAC,0.126 ± 0.009
6,AGCCATAA,0.0405 ± 0.0087
7,CATTATGG,0.0682 ± 0.009
8,ACTATACG,0.156 ± 0.033
9,CACGTGGG,0.438 ± 0.0088
10,ATCCAAGG,-0.161 ± 0.034
11,TAAAGCAA,0.2878 ± 0.0008
12,ATCAATTA,0.27 ± 0.01
13,GCACGTGC,0.4793 ± 0.0038
14,AGGTATAA,0.147 ± 0.0065
15,GTGTATTA,0.244 ± 0.061
16,TCCCCTAA,0.196 ± 0.03
17,ACACAAGA,0.0809 ± 0.01
18,CGGTGTAA,-0.0426 ± 0.082
19,AGACACAA,0.00927 ± 0.0092
20,CCCGTCGA,-0.109 ± 0.064
21,AGAAACAA,0.252 ± 0.0078
22,TATATCCA,0.157 ± 0.048
